# Source: PubChem BioAssay
# A selection: hits, their analogues and other compounds. The true share with any hit is near 4.6%.
# tim23-1 inh: tim23-1 yeast growth inhibition; S. cerevisiae tim23-1 growth, BacTiter-Glo luminescence, 24 h; inhibition, % at 20 µM; 330,000 tested, 1.3% active; AID 463212;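 active = growth inhibition of the mutant yeast at or above 50%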;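 note: temperature-sensitive mutant grown at 25 °C; plate controls were DMSO-treated mutant yeast for no effect and medium wells lacking yeast for full effect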
# NLRP3 yeast inh: NALP3 inhibition in yeast. inhibition, % at 10 µM. 330,000 tested, 0.39% active. Yeast reconstituted NLRP3/ASC/caspase-1, beta-gal luminescence, 24 h. AID 2825;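 active = inhibition of 50% or more; inactive = inhibition below 50%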;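 note: plate controls were induced DMSO wells for no effect and uninduced yeast grown without galactose for full effect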
# SKKanGAS inh: blocks kanamycin growth of S. pyogenes SKKanGAS strain; 300,000 tested, 1.3% active; inhibition, % at 7.5 µM; BacTiter-Glo, 6 h; AID 1662;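 active = mean replicate score, as percent of positive control median, at least 50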;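 note: strain carries kanamycin resistance gene driven by streptokinase promoter and grows in 40 µg/ml kanamycin; loss of luminescence reflects streptokinase promoter inhibition or plain growth inhibition; 0% = median of DMSO wells and 100% = positive control at its reference dose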
# TIM10 inh: inhibits growth of TIM10 yeast strain; 330,000 tested, 1.4% active; inhibition, % at 10 µM; AID 463195; S. cerevisiae TIM10 strain growth, BacTiter-Glo luminescence, 24 h;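 active = inhibition of 40% or more at the single tested concentration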;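 note: wild-type TIM10 isogenic control strain grown at permissive 25 °C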
# tim10-1 inh: inhibits growth of tim10-1 mutant yeast. 330,000 tested, 2.2% active. inhibition, % at 20 µM. AID 463190. S. cerevisiae tim10-1 ts strain growth, BacTiter-Glo, 24 h;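 active = inhibition of at least 40%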;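 note: mutant grown at 25 °C; 0% = DMSO wells with yeast and 100% = wells holding no yeast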
# PfHsp90 set2: growth inhibition of yeast expressing Plasmodium Hsp90 | S. cerevisiae expressing PfHsp90, BacTiter-Glo ATP, 48 h; yeast lacking PDR1 and PDR3 efflux regulators | inhibition, % at 9.4 µM | 310,000 tested, 0.32% active | AID 504621;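 active = every replicate shows inhibition above about 80%, whatever the replicate mean, limit read from the data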;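 note: 0% = DMSO neutral controls and 100% = 20 µM radicicol positive controls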
# tim10-1 conf: confirmation of tim10-1 mutant yeast growth inhibitors; 7,400 tested, 56% active; S. cerevisiae tim10-1 ts strain growth, BacTiter-Glo, 24 h; AID 463213; inhibition, % at 20 µM; shares compounds with tim10-1 inh;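 active = inhibition of yeast growth at or above a set limit in either of two repeat tests at 20 µM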;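 note: tim10-1 mutant grown at permissive 25 °C to find synthetic lethal compounds; 0% = DMSO yeast wells and 100% = medium wells without yeast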
# tim10 confirm: confirmation of TIM10 yeast growth inhibitors. 4,600 tested, 63% active. shares compounds with TIM10 inh. AID 463215. S. cerevisiae tim10 strain growth, BacTiter-Glo luminescence, 24 h. inhibition, % at 10 µM;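 active = inhibition of yeast growth at or above a set limit in either of two replicates at 10 µM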;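 note: this counterscreen used the strain with wild-type TIM10; 0% = yeast with DMSO and 100% = medium wells lacking yeast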
# tim23-1 conf: tim23-1 yeast growth inhibition, confirmed | shares compounds with tim23-1 inh | S. cerevisiae tim23-1 growth, BacTiter-Glo luminescence, 24 h | inhibition, % at 20 µM | 4,400 tested, 83% active | AID 463218;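 active = inhibition above about 39% in either of two replicate wells at 20 µM, limit read from the data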;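 note: temperature-sensitive tim23-1 mutant grown at 25 °C; 0% = DMSO wells with yeast and 100% = medium wells without yeast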
# * = called active by the depositor; . = no result given.
SMILES,tim23-1 inh,NLRP3 yeast inh,SKKanGAS inh,TIM10 inh,tim10-1 inh,PfHsp90 set2,tim10-1 conf,tim10 confirm,tim23-1 conf
Cc1ccc(O)c(CNc2cccc3cccnc23)c1,14,12,8,14,13,-8,.,.,.
COc1cccc(NC(=O)CN(C)CC(=O)Nc2ccc(C)c(S(=O)(=O)N3CCOCC3)c2)c1,.,.,.,.,.,-4,.,.,.
O=C(Nc1cc(Cl)ccc1-n1cncn1)C1CC1,10,19,2,8,-1,6,.,.,.
COc1ccc(N2CCN(C(=O)COC(=O)CCOc3cc(C)ccc3C)CC2)cc1,17,19,6,19,34,.,.,.,.
CC(C)Cn1c(-c2csc3c2CCCC3)n[nH]c1=S,40,21,.,44*,48*,6,20,40*,.
COc1cc(C(=O)Nc2nnc(C)s2)c([N+](=O)[O-])cc1OC,7,8,1,8,8,10,.,.,.
N/C(=N\OC(=O)CCC1CCCC1)c1cccc([N+](=O)[O-])c1,50*,17,3,39,48*,-1,38*,.,34
CN(C1=C(NC(=O)c2ccc(Cl)cc2)C(=O)c2ccccc2C1=O)c1ccccc1,68*,15,2,66*,65*,-46,61*,-10,72*
Nc1c(C(=O)NCc2ccccc2)c2nc3ccccc3nc2n1CCCN1CCOCC1,0,12,8,20,27,9,.,.,.
Cc1ccc(C(=O)Oc2oc(-c3ccco3)nc2C=Nc2ccc(Cl)cc2)cc1,50*,27,-1,37,50*,13,35*,.,66*
CCc1c(C)sc(NC(=O)Cc2ccccc2OC)c1C(=O)N1CCOCC1,3,7,-4,3,13,-3,.,.,.
Cn1c(C(=O)Nc2ccc3c(c2)OCCO3)cc2sccc21,56*,28,-3,56*,18,10,.,19,44*
CC(C)(C)C(=O)OC/C(N)=N/OC(=O)c1ccc(Cl)cc1,76*,10,-3,44*,60*,9,47*,68*,73*
C=CCOc1ccc(C(=O)/C=C2/C(=O)Nc3ccccc32)cc1,88*,36,7,77*,84*,-49,86*,90*,77*
CCOc1cc(/C=C2\C(=O)N(c3cccc(C(F)(F)F)c3)C(=O)c3ccccc32)ccc1O,65*,3,-5,30,42*,3,34*,.,47*
Oc1ccc(N=Nc2ccccc2-c2nn[nH]n2)c(O)c1,3,13,10,6,32,12,.,.,.
Cc1noc(-c2ccc(Cl)cc2)c1C(=O)O/N=C(\N)c1ccc(C(C)(C)C)cc1,71*,11,8,76*,45*,-44,12,84*,58*
O=C(NCc1ccc(Cl)s1)C1CCC(=O)N(CCc2ccccn2)C1 (stereo unspecified),-1,11,0,2,-3,10,.,.,.
Cc1ccc(NC(=O)CS(=O)CC(=O)Nc2ccccc2-c2ccc(C)o2)cc1 (stereo unspecified),50*,5,1,29,45*,2,28*,.,47*
NC(N)=N/N=C(\N=Nc1ccccc1)c1ccc(Cl)cc1,.,.,.,.,.,9,.,.,.
O=C(OCn1ncc(Cl)c(Cl)c1=O)c1cccc(C(F)(F)F)c1,74*,-4,5,53*,72*,99*,72*,39*,72*
COc1ccc(S(=O)(=O)N2CCC(C(=O)c3ccc4c(c3)OCCO4)CC2)cc1,59*,42,-4,60*,55*,1,55*,55*,55*
Cn1cc(-c2nc3ccccc3[nH]2)c2ccccc21,-10,32,0,71*,41*,12,27,-3,.
CCNC(=S)NNC(=O)c1cc(C)nc2ccccc12,-2,4,1,6,-3,9,.,.,.
COc1ccc(C2CC2/C(C)=N/OC(=O)c2cccs2)cc1 (stereo unspecified),78*,30,-7,65*,66*,1,45*,86*,81*
SMILES,tim23-1 inh,NLRP3 yeast inh,SKKanGAS inh,TIM10 inh,tim10-1 inh,PfHsp90 set2,tim10-1 conf,tim10 confirm,tim23-1 conf
O=C(c1ccc([N+](=O)[O-])cc1[N+](=O)[O-])n1cnc2ccccc21,73*,16,3,59*,69*,-2,76*,52*,84*
O=C(Oc1ccccc1/C=C\C(=O)c1cc2ccccc2o1)c1ccccc1,50*,27,-21,50*,47*,14,41*,31*,49*
Cc1oc2c(c1C(=O)NCc1cccnc1)C(=O)c1ccccc1C2=O,83*,40,86*,94*,83*,.,82*,95*,72*
Cc1[nH]c2ccc(C(=O)N3CCN(c4ccccc4Cl)CC3)cc2c1C,51*,8,25,40*,57*,8,25,12,48*
Cc1ccc(NC(=O)c2cnn(-c3ccccc3)c2C)cc1,10,28,-6,-13,-11,3,.,.,.
Cc1occc1C(=O)O/N=C(\N)c1ccc(Cl)cc1,82*,33,-2,47*,66*,-14,24,38*,76*
COc1ccc2c(c1)N(C(=O)CN1C(=O)C3CCCCC3C1=O)C(C)(C)C=C2C (stereo unspecified),53*,4,2,33,51*,-6,46*,.,52*
N#Cc1cccnc1N1CCN(C(=O)c2cccs2)CC1,.,.,3,.,.,0,.,.,.
Cc1cc(-c2cc(C(=O)NC3CCCC3)on2)nc(NC2CCCC2)n1,13,18,10,-6,-11,29,.,.,.
S=c1[nH]ncn1/N=C/c1cccc(Oc2ccccc2)c1,56*,36,6,52*,61*,-13,46*,0,56*
O=C1/C(=C/c2ccccn2)COc2ccccc21,76*,-1,-1,64*,54*,20,68*,75*,72*
COc1ccc(C2=NNC(c3cc(Cl)cc4c3OCOC4)C2)c(O)c1 (stereo unspecified),28,19,15,33,28,.,.,.,.
CCCCc1ccc(/C=C(\C#N)C(N)=S)s1,71*,34,.,53*,56*,31,55*,60*,58*
CSc1n[nH]c2nc3c(c(=O)n12)C1(CCCC1)Cc1ccccc1-3,53*,-46,9,39,48*,14,51*,.,55*
Cc1cc2occ(CC(=O)OCC(=O)Nc3sc4c(c3C#N)CCC(C)C4)c2cc1C (stereo unspecified),-4,-6,-11,-16,-15,-7,.,.,.
COc1cccc(C(=O)O/N=C(\N)c2ccccn2)c1OC,4,-6,0,-5,39,2,.,.,.
